Results from ChEMBL document CHEMBL3433997, “St. Jude Leishmania screening dataset” (2016).

Molecular target: Hexose transporter 1 (Plasmodium falciparum) (UniProt O97467)
Experiment: ST_JUDE_LEISH: Cytotoxicity at 2uM final concentration against transgenic Leishmania Mexicana promastigotes LmPfHT that are glucose transport deficient and complemented with the Plasmodium falciparum hexose transporter. Activity is measured by DNA content using SYBR green in vitro
Assay type: functional

**Q.** Which inhibition does the source give for CC(C)(C)[C@@H](Nc1ccc(C#N)c2ccccc12)C(=O)NC1(Cc2ccc(O)cc2)CCCC1 here?
**A.** -0.5%

**Q.** COc1cccc(CNc2ncc(-c3ccsc3)c(-c3nccs3)n2)c1 was tested. Which inhibition did it give?
**A.** 0.89%

**Q.** CCCCNC(=O)C1CCCN(C(=O)c2ccc(O)c(-c3ccc(Cl)c(Cl)c3)c2)C1 (stereo not given) was tested. Which inhibition did it give?
**A.** 1.16%

**Q.** Cc1ccc(F)c(OC2CCN(c3ccc(C(=O)NC4CC4)cn3)CC2)c1 was tested. Which inhibition did it give?
**A.** 1.76%

**Q.** With Cc1cc(NC(=O)c2coc3cc(F)c(N4CC(C)N(C)C(C)C4)cc23)cnc1-c1ccc(C#N)cc1 (stereo not given) as the compound, how does the inhibition read?
**A.** -1%

**Q.** Which inhibition does the source give for Cc1ccc(S(=O)(=O)N(CCCNCc2cccc(O)c2)c2ccccc2)cc1 here?
**A.** 6.1%

**Q.** For CC(C)C1CCc2nc(N)nc(N)c2C1 (stereo not given), which inhibition is on record?
**A.** 4.4%

**Q.** How did the inhibition turn out when CCc1cn2c3c(cc(C(=O)N[C@@H](Cc4cccc(F)c4)[C@H](O)CNC4CCOCC4)cc13)N(C)S(=O)(=O)CC2 was run?
**A.** 0.52%

**Q.** How did the inhibition turn out when COc1cc(Cc2cnc(N)nc2N)cc(OCCCCc2nnn[nH]2)c1OC was run?
**A.** 1.16%

**Q.** How did the inhibition turn out when CNc1ccc(CNCc2cccc(-c3ccc(-c4nc5cccc(C)c5[nH]4)s3)c2)cc1 was run?
**A.** 5%

**Q.** N#Cc1ccc(N(CCOc2ccc3c(c2)CCC(=O)N3)Cc2ccccc2C(F)(F)F)cc1C(F)(F)F was tested. Which inhibition did it give?
**A.** 4.94%

**Q.** How did the inhibition turn out when O=C(Cn1c(CCc2cccc(F)c2F)cc(=O)c2ccccc21)N(CCN1CCCCC1)Cc1ccc(-c2ccc(C(F)(F)F)cc2)cc1 was run?
**A.** 5.08%

**Q.** Which inhibition does the source give for Cn1nc(-c2cccc(CNCCc3cccs3)c2)c2cnc(NC3CCCC3)nc21 here?
**A.** 5.16%

**Q.** Cc1cccc2nc(-c3cccc(-c4ccc(NC(=O)C5CCN(C)CC5)cc4)c3)[nH]c12 was tested. Which inhibition did it give?
**A.** 2.27%

**Q.** How did the inhibition turn out when CC(=O)Nc1ncc(C(=O)Nc2cccc(-c3cccc(-c4nc5ccccc5[nH]4)c3)c2)s1 was run?
**A.** 1.44%

**Q.** For COc1cccc(-c2ccc(C(=O)NC3CCN(Cc4ccc(N(C)C)cc4)CC3)s2)c1, which inhibition is on record?
**A.** 1.14%

**Q.** Which inhibition does the source give for COc1cc(Cc2cnc(N)nc2N)cc(OCCCCNS(=O)(=O)C(F)(F)F)c1OC here?
**A.** 1.69%

**Q.** Which inhibition does the source give for Cc1cc(N[C@@H](CC(C)C)C(=O)NCCOc2ccccc2)nc(NCCc2ccc(F)cc2)n1 here?
**A.** 2.57%

**Q.** For CC(C)Nc1cc(C(=O)N[C@@H](Cc2ccccc2)[C@H](O)CNC(C)(C)c2cccc(C(F)(F)F)c2)cc(N2CCCCS2(=O)=O)c1, which inhibition is on record?
**A.** 2.46%

**Q.** How did the inhibition turn out when COc1cc(C(=O)N2N=C(c3c(-c4ccccc4)c4cc(Br)ccc4[nH]c3=O)CC2c2cccc([N+](=O)[O-])c2)cc(OC)c1OC (stereo not given) was run?
**A.** 3.48%

**Q.** Cc1ccc(-c2nnc3c4ccccc4c(C)nn23)cc1S(=O)(=O)N1CCN(CCO)CC1 was tested. Which inhibition did it give?
**A.** 0.96%

**Q.** Which inhibition does the source give for O=C(NC1CCN(CC2(c3ccccc3)CCCC2)CC1)c1n[nH]cc1Cl here?
**A.** 0.32%

**Q.** How did the inhibition turn out when N#Cc1ccc(OCCN(Cc2ccccc2C(F)(F)F)c2ccc(C#N)c(C(F)(F)F)c2)cc1 was run?
**A.** 9.42%

**Q.** With COc1ccc(CNC(=O)NC2CCN(c3ccnc(Nc4ccc(F)cc4)n3)C2)cc1 (stereo not given) as the compound, how does the inhibition read?
**A.** 5.37%

**Q.** For CC(C)(C)c1ccc(CN2CCCCC(NC(=O)c3cc(-c4cccc(Cl)c4)cs3)C2)cc1 (stereo not given), which inhibition is on record?
**A.** -0.87%

Molecular target: Glucose transporter (Leishmania mexicana) (UniProt O61059)
Experiment: ST_JUDE_LEISH: Cytotoxicity at 2uM final concentration against transgenic Leishmania Mexicana promastigotes LmGT2 that are glucose transport deficient and complemented with the L. Mexicana glucose transporter 2. Activity is measured by DNA content using SYBR green in vitro
Assay type: functional

**Q.** With O=C(Nc1ccc(C(=O)N2CCN(CCN3CCN(c4cccc(C(F)(F)F)c4)CC3)CC2)cc1)c1ccc(OC(F)(F)F)cc1 as the compound, how does the inhibition read?
**A.** -2.39%

**Q.** How did the inhibition turn out when COc1ccc(Nc2ncc3c(-c4cccc(NC(=O)Cc5cccc(F)c5)c4)c[nH]c3n2)cc1OC was run?
**A.** 4.39%

**Q.** With CCCCN(CCCC)CCOc1cc2c(cc1OC)CCN2C(=O)/C=C/c1ccccc1Cl as the compound, how does the inhibition read?
**A.** -0.32%

**Q.** Which inhibition does the source give for O=C(NCCN1CCCC1)c1ccc(-c2ccc(-c3nc4cc(C(F)(F)F)ccc4[nH]3)s2)cc1 here?
**A.** 3.38%

**Q.** CCCNCc1ccc(-c2ccc(CN(CCOC)C(=O)/C=C/c3ccccc3C)cc2)nc1 was tested. Which inhibition did it give?
**A.** 6.86%

**Q.** COCCOc1cc(C)c(C2CCN(CCCCNC(=O)c3ccc(NC(=O)c4ccc(Cl)cc4)cc3)CC2)cc1C was tested. Which inhibition did it give?
**A.** 8.98%

**Q.** With COc1cc2c(cc1OC)CC(NCCCCCCNCCc1ccc(Cl)cc1)CC2 (stereo not given) as the compound, how does the inhibition read?
**A.** 0.76%

**Q.** c1ccc(-c2[nH]c3ccccc3c2CN2CCC(N3CCCCC3)CC2)nc1 was tested. Which inhibition did it give?
**A.** -1.64%

**Q.** Oc1ccc(CCNc2nc(NCc3ccccc3Oc3ccc(C(F)(F)F)cc3)nc(N3CCNCC3)n2)cc1 was tested. Which inhibition did it give?
**A.** -2.4%

**Q.** Which inhibition does the source give for CC(=O)Nc1ccc(C(=O)N2CCN(c3ccnc4cc(Cl)ccc34)CC2)cc1 here?
**A.** -0.23%

**Q.** Cc1nc(C)c(-c2ccc(S(=O)(=O)c3ccc(Cl)cc3)cc2)c(O)c1Br was tested. Which inhibition did it give?
**A.** 4.12%

**Q.** With O=C(OCC1CCN(Cc2ccccc2)C1)c1ccc(Cl)cc1 (stereo not given) as the compound, how does the inhibition read?
**A.** 2.14%

**Q.** CCn1c(-c2nonc2N)nc2c(Cl)ncc(O[C@H](CCN)c3ccccc3F)c21 was tested. Which inhibition did it give?
**A.** 20.2%

**Q.** How did the inhibition turn out when CN1CCN(c2ccnc3cc4c(cc23)N(C(=O)Nc2ccc3c(c2)CCCC3=O)CC4)CC1 was run?
**A.** 0.75%

**Q.** For O=C(NC1CCN(c2ccnc(Nc3ccc(F)cc3)n2)C1)c1cc2ccccc2s1 (stereo not given), which inhibition is on record?
**A.** 1.27%

**Q.** With CC(C)(C)[C@@H](Nc1ccc(C#N)c2ccccc12)C(=O)NC1(Cc2ccc(O)cc2)CCCC1 as the compound, how does the inhibition read?
**A.** 0.41%

**Q.** COc1cccc(CNc2ncc(-c3ccsc3)c(-c3nccs3)n2)c1 was tested. Which inhibition did it give?
**A.** -0.73%

**Q.** CCCCNC(=O)C1CCCN(C(=O)c2ccc(O)c(-c3ccc(Cl)c(Cl)c3)c2)C1 (stereo not given) was tested. Which inhibition did it give?
**A.** 0.69%

**Q.** Which inhibition does the source give for Cc1ccc(F)c(OC2CCN(c3ccc(C(=O)NC4CC4)cn3)CC2)c1 here?
**A.** -3.52%

**Q.** Cc1cc(NC(=O)c2coc3cc(F)c(N4CC(C)N(C)C(C)C4)cc23)cnc1-c1ccc(C#N)cc1 (stereo not given) was tested. Which inhibition did it give?
**A.** -1.53%

**Q.** For Cc1ccc(S(=O)(=O)N(CCCNCc2cccc(O)c2)c2ccccc2)cc1, which inhibition is on record?
**A.** 7.86%

**Q.** With CC(C)C1CCc2nc(N)nc(N)c2C1 (stereo not given) as the compound, how does the inhibition read?
**A.** 0.91%

**Q.** CCc1cn2c3c(cc(C(=O)N[C@@H](Cc4cccc(F)c4)[C@H](O)CNC4CCOCC4)cc13)N(C)S(=O)(=O)CC2 was tested. Which inhibition did it give?
**A.** 1.47%

**Q.** With COc1cc(Cc2cnc(N)nc2N)cc(OCCCCc2nnn[nH]2)c1OC as the compound, how does the inhibition read?
**A.** -0.95%

**Q.** How did the inhibition turn out when CNc1ccc(CNCc2cccc(-c3ccc(-c4nc5cccc(C)c5[nH]4)s3)c2)cc1 was run?
**A.** 6.79%

**Q.** How did the inhibition turn out when N#Cc1ccc(N(CCOc2ccc3c(c2)CCC(=O)N3)Cc2ccccc2C(F)(F)F)cc1C(F)(F)F was run?
**A.** 5.81%

**Q.** Which inhibition does the source give for O=C(Cn1c(CCc2cccc(F)c2F)cc(=O)c2ccccc21)N(CCN1CCCCC1)Cc1ccc(-c2ccc(C(F)(F)F)cc2)cc1 here?
**A.** 3.76%

**Q.** How did the inhibition turn out when Cn1nc(-c2cccc(CNCCc3cccs3)c2)c2cnc(NC3CCCC3)nc21 was run?
**A.** 5.1%

**Q.** For Cc1cccc2nc(-c3cccc(-c4ccc(NC(=O)C5CCN(C)CC5)cc4)c3)[nH]c12, which inhibition is on record?
**A.** 7.2%

**Q.** CC(=O)Nc1ncc(C(=O)Nc2cccc(-c3cccc(-c4nc5ccccc5[nH]4)c3)c2)s1 was tested. Which inhibition did it give?
**A.** 6.64%

**Q.** COc1cccc(-c2ccc(C(=O)NC3CCN(Cc4ccc(N(C)C)cc4)CC3)s2)c1 was tested. Which inhibition did it give?
**A.** -0.07%

**Q.** How did the inhibition turn out when COc1cc(Cc2cnc(N)nc2N)cc(OCCCCNS(=O)(=O)C(F)(F)F)c1OC was run?
**A.** 1.88%

**Q.** For Cc1cc(N[C@@H](CC(C)C)C(=O)NCCOc2ccccc2)nc(NCCc2ccc(F)cc2)n1, which inhibition is on record?
**A.** -0.16%

**Q.** Which inhibition does the source give for CC(C)Nc1cc(C(=O)N[C@@H](Cc2ccccc2)[C@H](O)CNC(C)(C)c2cccc(C(F)(F)F)c2)cc(N2CCCCS2(=O)=O)c1 here?
**A.** 0.9%

**Q.** With COc1cc(C(=O)N2N=C(c3c(-c4ccccc4)c4cc(Br)ccc4[nH]c3=O)CC2c2cccc([N+](=O)[O-])c2)cc(OC)c1OC (stereo not given) as the compound, how does the inhibition read?
**A.** 3.79%

**Q.** Cc1ccc(-c2nnc3c4ccccc4c(C)nn23)cc1S(=O)(=O)N1CCN(CCO)CC1 was tested. Which inhibition did it give?
**A.** -0.93%

**Q.** Which inhibition does the source give for O=C(NC1CCN(CC2(c3ccccc3)CCCC2)CC1)c1n[nH]cc1Cl here?
**A.** -0.85%

**Q.** N#Cc1ccc(OCCN(Cc2ccccc2C(F)(F)F)c2ccc(C#N)c(C(F)(F)F)c2)cc1 was tested. Which inhibition did it give?
**A.** 8.53%

**Q.** COc1ccc(CNC(=O)NC2CCN(c3ccnc(Nc4ccc(F)cc4)n3)C2)cc1 (stereo not given) was tested. Which inhibition did it give?
**A.** 7.65%

**Q.** CC(C)(C)c1ccc(CN2CCCCC(NC(=O)c3cc(-c4cccc(Cl)c4)cs3)C2)cc1 (stereo not given) was tested. Which inhibition did it give?
**A.** -6.21%
